From PubChem BioAssay (NCI) come the findings set out here.

Compounds without any hit were thinned out: in the full panel of roughly 83,000, 20% have a hit.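 Growth was measured after 48 h exposure to one concentration of compound in 96-well plates. Values under 10 count as active.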 Unmarked numbers belong to inactive results. Calls of active or inactive are those of the source.

This assay has as its system SF-539 CNS. In words: NCI-60 one-dose screen, 48 h (100 = growth as untreated, 0 = no growth, -100 = all killed). The conditions noted are these: 10 µM unless noted.
Consider `COC(=O)C[C@](O)(CCCC(C)(C)O)C(=O)O[C@H]1C(OC)=C[C@@]23CCCN2CCc2cc4c(cc2[C@@H]13)OCO4`, for which the growth was -50.8% (active). As to `COc1cc(/C=C2\C(=N)N=C(SCc3nc4ccccc4[nH]3)NC2=O)ccc1O`, the growth is 99.2%.

As for `N/C(=N\N=C\c1ccc([N+](=O)[O-])cc1)c1c(N)nc(=S)[nH]c1-c1ccc(Cl)cc1Cl`, the growth was 74.7%. As to `CC1(c2cc3cc(Cl)ccc3oc2=O)NC(=O)c2c(/C=C/C(=O)OC3CC4CCC3(C)C4(C)C)cccc2N1` (stereo not drawn), the growth was 87.2%.

As for `O=C(N=Nc1c(O)[nH]c2ccc(Cl)cc12)c1ccc2nc(-c3ccccc3)[nH]c2c1`, the growth was 34%. Regarding `O=C(O)c1cccc(-c2ccc(/C=N/NC(=O)c3[nH]c4ccc(Br)cc4c3-c3ccccc3)o2)c1`, the growth was 11.8%.

Regarding `CC1(C)CC[C@]2(C(=O)Nc3ccccc3)CC[C@]3(C)C(=CCC4[C@@]5(C)C[C@@H](O)[C@H](O)[C@@](C)(CO)C5CC[C@]43C)C2C1` (stereo partly drawn), the growth was 63%. The value for `O=c1[nH]c2ccccc2cc1CSc1cccc(Nc2nccc(-c3ccc4ccccc4c3)n2)c1` was 98.3%; that for `Clc1cccc(N/N=C/c2c[nH]c3ccc(Br)cc23)n1` was -1.26% (active). Take `CSc1ccc(NC(=O)c2ccc3nnn(/C(C#N)=C/c4ccccn4)c3c2)cc1`: the growth is -99.3% (active).

`Cc1c(C(=O)NNC(=O)c2ccc(Cl)cc2)nnn1-c1ccc(Cl)cc1`: the growth is 99.6%. The value for `CN(C)c1nc(NCCNS(=O)(=O)c2ccc(C(=O)/C=C/c3ccc(F)cc3)cc2)nc(Nc2ccc(F)cc2)n1` was -99.7% (active); that for `CNC(=O)c1cc(Oc2ccc3nc(NC(=O)Nc4cccc(OC(F)(F)F)c4)sc3c2)ccn1` was -57.8% (active); that for `CC(C)(C)OC(=O)/C=C/c1cccc2c1C(=O)NC(C)(c1cc3cc(Cl)ccc3oc1=O)N2` (stereo not drawn) was 66.7%. In the case of `Cc1ccc(C2CC(c3ccc(S(=O)(=O)NCCNc4nc(Nc5ccc(F)cc5)nc(N(C)C)n4)cc3)=Nc3c(N)nc(N)nc3N2)cc1` (stereo not drawn), the growth is -44% (active). The value for `CC1=C(C(=O)OC(C)C)C(c2cccc(O)c2)NC(=S)N1` (stereo not drawn) was 94.7%; that for `C[C@H](Nc1nc(NCCc2ccccc2)nc2ccccc12)c1ccccc1` was -96.2% (active); that for `COc1ccc(-c2c(Nn3cnnn3)no[n+]2[O-])cc1` was 56.3%. The same measure for `Cn1cc(NC(=O)c2cc(NC(=O)c3ccc(C#Cc4ccccc4)cc3)cn2C)cc1C(=O)NCCCN1CCOCC1`: -85.5% (active). `COc1cc(NC(=O)c2cccc(C3CCc4c(cc(OC)c(OC)c4OC)O3)c2)cc(OC)c1OC` (stereo not drawn): the growth is -8.73% (active). The value for `COc1ccc(-c2nnc3ccc(N/N=C/c4ccc(C)cc4)nn23)cc1` was 61.3%; that for `Cc1ccc(-n2c(-c3cc4ccccc4nc3Cl)noc2=O)cc1` was 84%. Consider `CC(=O)Oc1ccccc1C(=O)[Se]CC(=O)Nc1cccc(C(F)(F)F)c1`, for which the growth is -90.1% (active). As for `N#Cc1c(-c2ccccc2Cl)cc(-c2ccc3ccccc3c2)[nH]c1=O`, the growth is 16.5%.

`CCCCNC(=S)Nc1ccc(OCc2nc3ccccc3[nH]2)cc1`: the growth is 56.2%.

Take `COc1ccc(-c2nc3cc(C)ccc3n2CC(=O)N=Nc2c(O)[nH]c3ccccc23)cc1`: the growth is -90.2% (active). The same measure for `COc1ccc(-c2nc3ccc(C(=O)NN4C(=O)c5ccc([N+](=O)[O-])cc5C4=O)cc3[nH]2)cc1`: 91.1%; for `O=c1oc2ccccc2cc1-c1csc(N=Nc2c(O)[nH]c3ccc(Cl)cc23)n1`: 94.2%.

For the molecule `CN(C)c1ccnc(CNCCSC2(c3ccccc3)c3ccccc3C=Cc3ccccc32)c1`, the growth was -96.5% (active). As to `COc1cc2c(c(OC)c1OC)C(=O)CC(c1cccc(NC(=O)c3cc(NC(=O)[C@@H](N)CO)ccc3C)c1)O2` (stereo partly drawn), the growth is 99.7%. Take `COc1ccc(C(=O)/C=C/c2c(F)cccc2Cl)cc1S(N)(=O)=O`: the growth was -62.9% (active). The value for `O=C(Nc1cccc(-n2cnc3cc(-c4ccc(O)cc4)ccc32)c1)C1CC1` was -6.53% (active); that for `COc1ccc(C2(SCCNCc3cc(N(C)C)ccn3)c3ccccc3C=Cc3ccccc32)cc1` was -67.7% (active). For the molecule `N/C(=N\c1nc2ccccc2s1)NC(=O)Nc1ccccc1Br`, the growth was -75.6% (active). Regarding `COc1ccc(C2=NN(c3ccccc3)C(c3ccc(OC)c(OCc4ccccc4)c3)C2)cc1OC` (stereo not drawn), the growth was 99.9%. With `CC1=C(C(=O)c2ccccc2)C(c2ccc(-n3cncn3)cc2)n2c(nc3ccccc32)N1` (stereo not drawn), the growth was 39.1%. As to `CN(C)CCCNC(=O)c1cc(NC(=O)c2cc(NC(=O)c3ccc(C#Cc4ccccc4)cc3)cn2C)cn1C`, the growth is -84.1% (active). The value for `COc1cccc(/C=C/c2nc3ccccc3c(=O)n2CC(=O)Nc2ccc(Cl)cc2)c1` was 52.7%.
